Screens deposited in PubChem BioAssay by The Scripps Research Institute Molecular Screening Center.
M1 PAM parental: M1 PAM counterscreen hit in parental CHO-K1 cells; ATP EC20, Fluo-8 calcium fluorescence; 0% at ATP EC20, 100% at ATP max; activation, % at 3 µM; 360,000 compounds, 0.02% hits; AID 602247;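 active means activation above the run cutoff, the mean activation of all test compounds plus 3 SD, cut at about 40% in these data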;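 further: peak over basal fluorescence ratio in a 140 s read after ATP addition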
CHRM1 agonist: activates human CHRM1 receptor | 360,000 compounds, 0.33% hits | activation, % at 3 µM | AID 588814 | CHO-K1 hM1, Fluo-8 calcium fluorescence, agonist mode; 0% DMSO, 100% acetylcholine EC100;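 active means activation above the run's mean compound activation plus 3 SD, cut at about 16% in these data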;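 further: peak over basal fluorescence ratio within a 140 s kinetic read after compound addition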
Target sequence (P11229 whole entry, looked up): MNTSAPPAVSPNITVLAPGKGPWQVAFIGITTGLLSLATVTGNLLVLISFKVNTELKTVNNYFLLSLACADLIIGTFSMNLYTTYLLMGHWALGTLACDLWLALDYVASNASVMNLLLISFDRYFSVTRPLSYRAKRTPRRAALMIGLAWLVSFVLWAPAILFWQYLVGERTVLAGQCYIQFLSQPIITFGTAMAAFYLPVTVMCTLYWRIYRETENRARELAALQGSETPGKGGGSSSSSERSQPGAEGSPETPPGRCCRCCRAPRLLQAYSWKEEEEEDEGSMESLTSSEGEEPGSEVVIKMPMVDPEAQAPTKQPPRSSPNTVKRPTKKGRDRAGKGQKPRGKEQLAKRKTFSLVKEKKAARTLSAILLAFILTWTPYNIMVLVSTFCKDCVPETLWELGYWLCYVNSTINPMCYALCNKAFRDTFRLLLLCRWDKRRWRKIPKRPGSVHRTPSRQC
M1 antag: human CHRM1 antagonism | CHO-K1 hM1, Fluo-8 calcium fluorescence, ACh EC80 antagonist | inhibition, % at 3 µM | 360,000 compounds, 1.3% hits | AID 588852;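 active means percent inhibition above its own plate's cutoff, namely the mean of that plate's compound wells plus 3 SD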;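 further: peak over basal fluorescence ratio during 140 s after agonist addition; 0% = ACh EC80 plus DMSO and 100% = DMSO alone without agonist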
CHRM1 PAM: positive allosteric modulators of human M1 muscarinic receptor; 360,000 compounds, 0.088% hits; activation, % at 3 µM; P11229; CHO-K1 hM1, Fluo-8 calcium fluorescence, ACh EC20; 0% = ACh EC20, 100% = maximal ACh; in the data active means activation above about 19%, passing the limit was not always enough
M1 ag parental: nonselective activator or artifact in parental CHO-K1 cells; 360,000 compounds, 0.48% hits; activation, % at 3 µM; Fluo-8 calcium fluorescence; scaled to maximal ATP response, vehicle zero; in the data active means activation above about 15%;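 further: untransfected CHO-K1 host cells lacking M1 receptor as counterscreen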
CHO-K1 Ca antag: counter-screen for M1 antagonists: effect in parental CHO-K1 cells; ATP-induced calcium, Fluo-8 fluorescence; inhibition, % at 3 µM; 360,000 compounds, 0.6% hits; AID 602250;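 active means inhibition above a per-plate cutoff, the plate's mean sample inhibition plus 3 SD, cut at about 24% in these data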;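 further: 0% = DMSO plus EC80 ATP and 100% = DMSO alone without ATP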
* marks the source's active call; other numbers are inactive results. A selection: hits, their analogues and other compounds. The true share with any hit is near 2.3%.

How did O=C(Nc1cccc(Cl)c1N1CCCC1)c1ccc([N+](=O)[O-])o1 do in these assays?
M1 PAM parental: 8; CHRM1 agonist: 0; M1 antag: 2; CHRM1 PAM: 8; M1 ag parental: 0; CHO-K1 Ca antag: 1

How did O=C(Cn1cnc([N+](=O)[O-])n1)N/N=C/c1cc(Cl)ccc1O do in these assays?
M1 PAM parental: -1; CHRM1 agonist: -2; M1 antag: -4; CHRM1 PAM: -5; M1 ag parental: 0; CHO-K1 Ca antag: 11

How did Cc1cc2nc(-c3nnnn3-c3c(C)cccc3C)c(=O)[nH]c2cc1C do in these assays?
M1 PAM parental: -11; M1 ag parental: 1; CHO-K1 Ca antag: 24*

What do the screens show for `CC(=O)N1CC(c2ccccc2)C(c2ccc(Cl)cc2)=N1` (centres undefined)?
M1 PAM parental: 11; CHRM1 agonist: -10; M1 antag: -6; CHRM1 PAM: 6; M1 ag parental: 0; CHO-K1 Ca antag: -5

What do the screens show for `CCn1ccc(C(=O)Nc2ccc(Cl)cn2)n1`?
M1 PAM parental: -7; CHRM1 agonist: 0; M1 antag: 33*; CHRM1 PAM: -19; M1 ag parental: 4; CHO-K1 Ca antag: 20

How did CC(C)C[C@@H](CN1CCC[C@H]1CN1C(=O)C(=O)NC[C@@H]1Cc1ccc(O)cc1)N1C[C@H](Cc2ccc(O)cc2)N(CC2CCCCCC2)C(=O)C1=O do in these assays?
M1 PAM parental: 13; M1 ag parental: 1; CHO-K1 Ca antag: -9

What do the screens show for `C=CCc1c(Cl)nc(C)nc1NCc1ccccc1`?
M1 PAM parental: 10; CHRM1 agonist: 2; M1 antag: -3; CHRM1 PAM: -5; M1 ag parental: 8; CHO-K1 Ca antag: -3

How did Cc1cccc(NS(=O)(=O)c2ccc(C)c(C(=O)NNC(=O)c3csc(N4CCOCC4)n3)c2)c1 do in these assays?
M1 PAM parental: 17; CHRM1 agonist: -4; M1 antag: -3; CHRM1 PAM: 10; M1 ag parental: 1; CHO-K1 Ca antag: -21

How did CCN(CC)c1ccc(C2C(C(=O)OC)=C(C)NC(C)=C2C(=O)OC)cc1 do in these assays?
M1 PAM parental: -4; CHRM1 agonist: -7; M1 antag: 37*; CHRM1 PAM: -26; M1 ag parental: 0; CHO-K1 Ca antag: 4

How did O=C(NNC(=O)c1cc(-c2cccnc2)nc2ccccc12)Nc1ccc(Cl)cc1 do in these assays?
M1 PAM parental: -16; CHRM1 agonist: 3; M1 antag: 63*; CHRM1 PAM: -18; M1 ag parental: 15; CHO-K1 Ca antag: 29*

How did COc1ccc(Br)c(Cn2c(C)c(C(=O)NCc3cccc([N+](=O)[O-])c3)sc2=O)c1 do in these assays?
M1 PAM parental: 2; CHRM1 agonist: -10; M1 antag: 89*; CHRM1 PAM: -31; M1 ag parental: 1; CHO-K1 Ca antag: 15

Results for Cc1onc(-c2ccccc2)c1C(=O)NNC(=S)NC(=O)/C=C/c1ccccc1 ?
M1 PAM parental: 6; CHRM1 agonist: 40*; M1 antag: 5; CHRM1 PAM: -10; M1 ag parental: 21*; CHO-K1 Ca antag: -7

Results for CN1C/C(=C/c2ccccc2[N+](=O)[O-])C(=O)/C(=C\c2ccccc2[N+](=O)[O-])C1 ?
M1 PAM parental: 17; CHRM1 agonist: -8; M1 antag: -13; CHRM1 PAM: 2; M1 ag parental: 0; CHO-K1 Ca antag: -14

What do the screens show for `O=C(O)C[C@H]1c2ccc(C(F)(F)F)cc2S(=O)(=O)N1Cc1ccccc1`?
M1 PAM parental: 12; CHRM1 agonist: -1; M1 antag: -24; CHRM1 PAM: 23; M1 ag parental: 0; CHO-K1 Ca antag: -3

What do the screens show for `COCC1CCN(C(=O)c2cc(COc3ccc(F)cc3Cl)on2)C1` (centres undefined)?
M1 PAM parental: 7; CHRM1 agonist: -5; M1 antag: -14; CHRM1 PAM: 1; M1 ag parental: 1; CHO-K1 Ca antag: -16

What do the screens show for `CC(C)(C)c1ccc(OCCC(=O)OCC(=O)N2c3ccccc3NC(=O)C2(C)C)cc1`?
M1 PAM parental: -19; CHRM1 agonist: 2; M1 antag: 34*; CHRM1 PAM: -13; M1 ag parental: 7; CHO-K1 Ca antag: 18

What do the screens show for `O=c1nc(-c2ccccc2)c2cc(SC(F)F)ccc2[nH]1`?
M1 PAM parental: 7; CHRM1 agonist: -2; M1 antag: -3; CHRM1 PAM: 28*; M1 ag parental: 1; CHO-K1 Ca antag: 0

Results for COc1cc(C(=O)NCc2cccnc2)ccc1OCC(=O)Nc1cccc(C(F)(F)F)c1 ?
M1 PAM parental: -15; CHRM1 agonist: 1; M1 antag: 7; CHRM1 PAM: -6; M1 ag parental: 17*; CHO-K1 Ca antag: 8

Results for CCCNc1ncnc2nc[nH]c12 ?
M1 PAM parental: -9; CHRM1 agonist: -2; M1 antag: -6; CHRM1 PAM: 6; M1 ag parental: 0; CHO-K1 Ca antag: -3

How did CN1/C(=C/c2cccc[n+]2CCO)Sc2ccccc21 do in these assays?
M1 PAM parental: 9; CHRM1 agonist: -8; M1 antag: -18; CHRM1 PAM: 8; M1 ag parental: 1; CHO-K1 Ca antag: -7

How did O=Cc1ccc(-c2ccccc2C(=O)O)o1 do in these assays?
M1 PAM parental: -19; CHRM1 agonist: 0; M1 antag: 5; CHRM1 PAM: 11; M1 ag parental: -1; CHO-K1 Ca antag: 29*

What do the screens show for `CCOC(=O)C1(CC2CC2)CCN(Cc2ccc(OC)cc2F)CC1`?
M1 PAM parental: -12; CHRM1 agonist: -9; M1 antag: 28*; CHRM1 PAM: -25; M1 ag parental: 3; CHO-K1 Ca antag: 13

How did CS(=O)(=O)N1CCN(c2ccccc2NC(=O)c2ccc3c(c2)OCCO3)CC1 do in these assays?
M1 PAM parental: 6; CHRM1 agonist: -5; M1 antag: -4; CHRM1 PAM: 3; M1 ag parental: 19*; CHO-K1 Ca antag: -6

Results for COc1ccc(NC(=O)COc2cccnc2[N+](=O)[O-])cc1OC ?
M1 PAM parental: 18; CHRM1 agonist: -6; M1 antag: -7; CHRM1 PAM: 7; M1 ag parental: 2; CHO-K1 Ca antag: -29

What do the screens show for `CC1CCN(CCNC(=O)C2CCN(S(=O)(=O)c3cccc4nsnc34)CC2)CC1`?
M1 PAM parental: 9; CHRM1 agonist: -5; M1 antag: 26; CHRM1 PAM: -10; M1 ag parental: 0; CHO-K1 Ca antag: -7
